# Bioassay records from PubChem BioAssay.
# BRCA1 expr act: qHTS Assay to Identify Small Molecule Activators of BRCA1 Expression | MCF7-BRCA1-FFLuc reporter, luminescence, 48 h; response scale: scaled: vehicle 0%, 10 µM genistein 100% | Potency, µM (highest dose often 46.1 µM), without a hit: at the top dose activation, hits mostly activators | hit rate 1.1% among 380,000 | AID 624202, 2012; note: nearly all actives have a fitted effect of over 80% in size
#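 Luminescence from a BRCA1-driven firefly luciferase in MCF7 cells was the read-out, taken 15 min after substrate addition following 48 h compound exposure at 37 °C. Data were normalized to a 10 microM genistein control and DMSO vehicle.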
# EPAC2 antag: qHTS for Antagonist of cAMP-regulated guanine nucleotide exchange factor 2 (EPAC2): primary screen; Potency, µM (doses to about 114 µM), inactives show top-dose activity, negative = inhibition, usual class: inhibitors; EPAC2 GEF exchange of Rap1B-BODIPY-GDP, fluorescence; AID 720708, 2013; Rap guanine nucleotide exchange factor 4 (Homo sapiens), Q8WZA2; hit rate 0.18% among 360,000; note: % is set by controls: 0 for no effect and ±100 for the full control effect; nearly all actives have a fitted effect of over 45% in size
# EPAC2 agonist: qHTS for Agonist of cAMP-regulated guanine nucleotide exchange factor 4 (EPAC2): primary screen; Rap guanine nucleotide exchange factor 4 (Homo sapiens), Q8WZA2; EPAC2 activation, biochemical qHTS; response scale: 100% = 6.5 mM cAMP response; Potency, µM (highest dose often 154 µM), without a hit: at the highest dose activation, actives largely listed as activators; hit rate 0.079% among 360,000; note: nearly all actives have a fitted effect of over 50% in size
#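 Nucleotide exchange monitored as fluorescence drop when BODIPY-GDP leaves Rap1B. Reaction: 100 nM EPAC2, 250 nM RAP1B-BODIPY-GDP, 50 uM GDP, room temperature, kinetic read over 30 min. Activity expressed relative to 6.5 mM cAMP.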
# RGS4 inhibitor: Inhibitors of Regulator of G Protein Signaling (RGS) 4: qHTS; hit rate 0.039% among 390,000; Transcreener GDP fluorescence polarization, RGS4-accelerated GTP hydrolysis; Potency, µM (highest dose often 114 µM), without a hit: at the top dose activity change, negative = inhibition, hits mostly inhibitors; Regulator of G-protein signaling 4 (Homo sapiens), P49798; note: % is set by controls: 0 for no effect and ±100 for the full control effect; nearly all actives have a fitted effect of over 75% in size
# Target sequence (P49798 whole entry, looked up): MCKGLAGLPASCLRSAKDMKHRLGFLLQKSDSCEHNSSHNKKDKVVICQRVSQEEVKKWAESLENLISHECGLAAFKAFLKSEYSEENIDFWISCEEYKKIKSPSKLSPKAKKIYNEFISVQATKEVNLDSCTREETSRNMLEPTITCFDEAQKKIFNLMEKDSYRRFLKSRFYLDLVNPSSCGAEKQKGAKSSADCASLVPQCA
#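 MLSMR compounds (23 nl, pin-transferred) preincubated 10 min at room temperature with a 500nM (2x) first reagent, then RGS4 at 900nM (2x) plus Transcreener GDP mix added; fluorescence polarization (620/688 nm) read before and after 90 min at 30 °C.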
# EPAC1 ag: qHTS for Agonist of cAMP-regulated guanine nucleotide exchange factor 3 (EPAC1): primary screen | EPAC1 agonist qHTS, biochemical assay; response scale: 100% = response to 6.5 mM cAMP | Potency, µM (top dose mostly 154 µM), for inactives: top-dose activation, most hits filed as activators | hit rate 0.073% among 360,000 | AID 720707, 2013; note: nearly all actives have a fitted effect of over 60% in size
#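 Multi-concentration qHTS readout: loss of Rap1B-bound BODIPY-GDP fluorescence driven by 100 nM EPAC1 with excess GDP (50 uM), monitored kinetically at room temperature; agonist response expressed relative to 6.5 mM cAMP.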
# EPAC1 antag: qHTS for Antagonist of cAMP-regulated guanine nucleotide exchange factor 3 (EPAC1): primary screen; Rap guanine nucleotide exchange factor 3 (Homo sapiens), O95398; EPAC1 GEF assay, Rap1b-BODIPY-GDP exchange fluorescence; Potency, µM (series often up to 115 µM), for the others: at the top dose activity change, negative = inhibition, actives largely listed as inhibitors; hit rate 0.14% among 360,000; AID 720709, 2013;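 note: plate controls were vehicle for no effect and positive control for full effect; nearly all actives have a fitted effect of over 50% in size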
# Active calls of the source: *; ? = inconclusive; · = no result shown; [ ] = remark or other dose. Compounds with a hit are over-represented: about 1.3% of the library has one in this group of screens. Calls come from the whole dose curve; as a rule, active = well fitted curve in the direction sought with a large enough effect; inconclusive = small, poorly fitted or top-dose-only effect, or another doubt; inactive = no such curve, though single readings can be large; an effect the other way counts as inactive or inconclusive. Potency is the fitted concentration of half-maximal effect.
SMILES,BRCA1 expr act,EPAC2 antag,EPAC2 agonist,RGS4 inhibitor,EPAC1 ag,EPAC1 antag
O=C(c1ccco1)N1CCN(c2ccc(N3CCCCC3)nn2)CC1,10µM*,-2.5%,6.1%,-15.8%,3.9%,-9.2%
O=C(O)c1cc(S(=O)(=O)Nc2ccccc2C(=O)O)ccc1O,-6.4%,-2.2%,-9.6%,3.1%[11.4 µM],10.6%,-9.9%
O=C(Nc1nc(-c2ccc3c(c2)OCO3)cs1)C1CC1,4.47µM*,-7.2%,19.6%,-18.5%,-10.1%,-11.8%
CCCCOc1ccc2c(c1)C(=O)c1cc(O)ccc1-2,3.55µM*,?,6.8%,-37.4%,10.3%,-17.5%
Cc1cc(C(=O)NCCc2ccccc2)ccc1[N+](=O)[O-],6.31µM*,1.1%,11.3%,15.3%,2.2%,-5.2%
Cc1ccc(OCCCSc2ncccn2)cc1C,?,-6.5%,8.3%,-5.5%,4.0%,-1.4%
CCC(=O)Nc1cccc(C(=O)OCC(=O)c2ccccc2Cl)c1,7.94µM*,11.0%,-2.9%,-2.6%,-0.7%,11.0%
CCc1ccc(C(=O)Nc2cc3c(cc2Cl)OCCCO3)cc1,80.5%,9.7%,16.9%,-15.3%,13.8%,-2.3%
CCc1nc(SCc2ccc(Br)cc2)n[nH]1,10µM*,-7.5%,-2.1%,-13.7%,5.8%,-1.1%
COc1ccc(S(=O)(=O)N2CCOCC2)cc1NC(=O)CC(C)c1ccccc1 (configuration not stated),-13.6%,-0.4%,10.7%,7.0%,7.1%,-17.9%
Cc1ccc(C)c(NC(=O)Nc2ccc3c(c2)OCO3)c1,91.8%,0.7%,-0.6%,-22.6%,8.6%,-13.4%
Cc1ccc(OCC(O)CN2CC3(C)CC2CC(C)(C)C3)cc1 (configuration not stated),-26.9%,6.1%,-3.0%,-7.6%,-11.5%,4.0%
O=C(O)C=C1CCN(c2ncc(C(F)(F)F)cc2Cl)CC1,11.2µM*,-4.7%,-4.1%,-4.1%[56.9 µM],4.0%,-3.4%
COc1ccc(CCNc2ncnc3cc(OC)c(OC)cc23)cc1OC,-36.4%,1.2%,1.2%,-18.2%,-9.7%,-13.6%
COC(=O)C(Cc1ccc(O)cc1)N1Cc2ccccc2C1=O (configuration not stated),10µM*,2.6%,0.6%,17.5%,2.3%,-11.1%
COc1ccc(Cn2c(O)c(C=Nc3ccccc3C(=O)O)c3ccccc3c2=O)cc1,0.3%,?,-14.0%,?,-6.8%,-10.2%
C=CCN1C(=O)c2cccc3c(N4CCCCC4)ccc(c23)C1=O,68.2%,66.7%,100µM*,-14.7%,13.8%,31.9%
Cc1cccc(C)c1NC(=O)Cc1cccs1,-2.5%,8.9%,1.1%,-26.7%,-2.7%,4.6%
CC(=O)N/N=C\c1ccccc1OC/C=C/c1ccccc1,2.82µM*,-0.4%,2.7%,16.0%,-4.4%,3.3%
O=C(N/N=C/c1ccccc1O)C1CC(=O)N(c2ccc(F)cc2)C1 (configuration not stated),-74.3%,-2.3%,-2.6%,-2.0%,-1.4%,-7.3%
Nc1ccc(-c2nc3ccc([N+](=O)[O-])cc3[nH]2)cc1,2µM*,-2.4%,3.0%,6.9%,3.6%,-2.1%
O=c1c2ccccc2ncn1CCCOc1ccccc1[N+](=O)[O-],?,6.0%,7.4%,-11.9%,-0.3%,6.4%
O=C(CCN1C(=O)S/C(=C/c2ccccc2)C1=O)Nc1ccc(O)c(C(=O)O)c1,-18.4%,-29.6%,1.3%,8.6%,2.4%,?
Cc1nnc(-c2ccc(N3CCCCCC3)c([N+](=O)[O-])c2)o1,22.4µM*,-6.8%,10.1%,30.1%,-4.2%,-7.1%
O=[N+]([O-])c1cc(/C=N/O)ccc1Oc1ccccc1Cl,7.08µM*,?,5.9%,-9.9%,-2.9%,3.3%
SMILES,BRCA1 expr act,EPAC2 antag,EPAC2 agonist,RGS4 inhibitor,EPAC1 ag,EPAC1 antag
COCCNc1nc(Nc2ccc(C)cc2C)c2sc(-c3ccccc3)cc2n1,-13.3%,-9.6%,10.0%,·,0.1%,-13.9%
Cc1cccc(-c2nc(C#N)c(N3CCCCC3)o2)c1,?,-1.5%,29.7%,10.1%,9.4%,1.5%
COc1cc(C#Cc2ccc3cc(CCO)oc(=O)c3c2)cc(OC)c1,7.08µM*,-23.7%,?,-6.0%,15.8%,-8.2%
CC(C)(C)C(=O)Nc1c(C(=O)N2CCN(c3ccc(F)cc3)CC2)oc2ccccc12,10.2%,·,·,-39.5%,·,·
Cn1c(=O)c(C(=O)N2CCc3ccccc32)cc2cccnc21,5.9%,2.1%,-2.0%,22.5%,7.2%,9.7%
CCC(=O)c1ccc(OCc2ccc(C(=O)OC)cc2)c(OC)c1,78.3%,-6.5%,-24.2%,7.0%[11.4 µM],-12.1%,-9.6%
CC1CCCN(c2nc3ccccc3nc2C(C#N)S(=O)(=O)c2ccccc2)C1 (configuration not stated),-60.3%,128.5%,-510.9%,-14.1%,56.2µM*,37.0%
O=C(c1ccc2c3n(nc2c1)-c1ccc(Cl)cc1CO3)N1CCOCC1,6.31µM*,2.9%,4.5%,-4.9%,3.1%,-11.8%
O=C(Cn1cc(C(F)(F)F)cc(Cl)c1=O)NCc1ccc(F)cc1,11.2µM*,-1.8%,0.4%,-13.7%,7.8%,-0.2%
COCCNC(=O)/C(C#N)=C/c1ccc(OC(=O)c2cccs2)c(OC)c1,-24.6%,9.1%,-5.1%,?,-15.1%,?
Cc1cccc(C)c1NC(=S)NCCc1ccccn1,-18.2%,6.6%,-3.9%,-1.3%,-2.0%,0.7%
COc1ccc(NC(=O)COC(=O)C23CC4CC(CC(O)(C4)C2)C3)cc1Cl,6.1%,-11.4%,-7.6%,-6.4%,-7.9%,-3.6%
Cc1cccc(-c2nc(C#N)c(NC3CCCCC3)o2)c1,3.16µM*,5.8%,-13.3%,15.2%[11.4 µM],16.3%,-20.7%
C(=C\c1ccccc1)/C=N/N1CCN(Cc2ccccc2)CC1,11.2µM*,7.7%,21.0%,-36.2%,-7.9%,-3.4%
